Experimental data from PubChem BioAssay (NCI).
The panel holds about 83,000 compounds, 20% with a hit somewhere; the sample as a whole holds those more often.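 Each cell line was grown in a 96-well plate and treated with one concentration of compound for 48 hours. Values below 10 were considered active.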 A number with no mark means an inactive call. The source made the active and inactive calls.

test system: HL-60(TB) leukemia; experiment: NCI-60 one-dose screen, 48 h (100 = growth as untreated, 0 = no growth, -100 = all killed); conditions: 10 µM unless noted

Question: `C=C1C(=O)O[C@H]2[C@H]1CC/C(C(=O)Nc1ccc(OC)c(C(N)=O)c1O)=C\CC[C@@]1(C)O[C@@H]21` was tested. Which growth did it give?
Answer: 0.316% (active)

Question: With `CC(C)C1=NOC(=O)C1=Cc1cn(-c2ccccc2)nc1-c1ccc(F)cc1` as the compound, how does the growth read?
Answer: -34.9% (active)

Question: `COc1cc([C@@H]2c3cc4c(cc3[C@H](OC3OC5COC(c6ccccc6)OC5C(O)C3O)[C@H]3COC(=O)[C@H]23)OCO4)cc(OC)c1OC` (some centres undefined) was tested. Which growth did it give?
Answer: -33.6% (active)

Question: With `c1ccc2[nH]c(-c3ccc(Nc4nc(N5CCCCC5)nc(N5CCOCC5)n4)cc3)nc2c1` as the compound, how does the growth read?
Answer: -22.7% (active)

Question: Which growth does the source give for `CCc1ccc(C2=C(O)C(=O)C(c3ccc(CC)cc3)=C(O)C2=O)cc1` here?
Answer: -57.6% (active)

Question: With `O=C(CNCCO)Nc1ccc2ncnc(Nc3ccc(OCc4cccc(F)c4)c(Cl)c3)c2c1` as the compound, how does the growth read?
Answer: 86.9%

Question: With `COc1ccc(/C=N/NC(=O)c2ccc(S(C)(=O)=O)cc2)cc1OC` as the compound, how does the growth read?
Answer: 54.1%

Question: How did the growth turn out when `C#C[C@]1(O)CC[C@H]2[C@@H]3CC=C4c5nc(N)sc5CC[C@]4(C)[C@H]3CC[C@@]21C` was run?
Answer: 87.5%

Question: For `O=C1/C(=C/c2cccc([N+](=O)[O-])c2)COc2ccc(O)c(O)c21`, which growth is on record?
Answer: -19.5% (active)

Question: How did the growth turn out when `CCN(CC)CCOc1nc2ccccc2c2c1-c1ccc(OC)cc1C2=O` was run?
Answer: 9.1% (active)

Question: With `O=c1n(CC2CO2)c(=O)n(CC2CO2)n1CC1CO1` (centres undefined) as the compound, how does the growth read?
Answer: 7.91% (active)

Question: Which growth does the source give for `CNC(=O)c1cc(Oc2ccc3nc(Nc4cc(Cl)cc(Cl)c4)ccc3c2)ccn1` here?
Answer: 47.6%

Question: With `N#C/C(=C\c1ccc(Br)cc1)c1cc2ccccc2[nH]1` as the compound, how does the growth read?
Answer: 98.2%

Question: For `COc1ccc(S(=O)(=O)NCCCNc2nccc(-c3c(-c4cccc(N)c4)nc4sccn34)n2)cc1`, which growth is on record?
Answer: 112%

Question: With `Cc1nc(N)nc2c1CCC(Nc1ccccc1)S2` (centres undefined) as the compound, how does the growth read?
Answer: 97.1%

Question: With `CCOC(=O)c1c(C)nc2c(c1N)/C(=C/c1ccccn1)C(=O)N2Cc1ccccc1` as the compound, how does the growth read?
Answer: -5.96% (active)

Question: Which growth does the source give for `CC(C)C[C@H](C(=O)N[C@H](C(N)=O)C(C)C)N1CC=CCN(OCc2ccccc2)S1(=O)=O` here?
Answer: 119% [2.5 µM]

Question: With `COc1cc(CNC(=O)CCCC/C=C/C(C)C)ccc1OCc1cn(-c2ccc([N+](=O)[O-])cc2)nn1` as the compound, how does the growth read?
Answer: 81%

Question: With `Cn1cc(-c2csc(-c3c[nH]c4ccc(F)cc34)n2)c2ccnc(Cl)c21` as the compound, how does the growth read?
Answer: 72%

Question: With `CCOC(=O)c1cnn2c3ccccc3n(S(=O)(=O)c3ccc(OC)cc3)c12` as the compound, how does the growth read?
Answer: 4.77% (active)

Question: With `CCCCn1c(C(=O)c2c[nH]c3ccccc23)n[nH]c1=S` as the compound, how does the growth read?
Answer: 90.8%

Question: For `c1cc2nc(-c3cn[nH]c3)c3c(c2cc1-c1cn[nH]c1)C1CCC3C1` (centres undefined), which growth is on record?
Answer: 84.3%

Question: `CC/C=C/C/C=C/C/C=C/C/C=C/C/C=C/C/C=C/CCC(=O)Nc1ccn([C@@H]2O[C@H](CO)[C@@H](O)C2(F)F)c(=O)n1` was tested. Which growth did it give?
Answer: -16.1% (active)

Question: `CC(C)OP(=O)(O)c1ncc(-c2ccc(C(F)(F)F)cc2)c(NC2CCCCCC2)n1` was tested. Which growth did it give?
Answer: 44.4%

Question: With `O=C(CN1CCN(c2cc3c(cc2F)c(=O)c(C(=O)O)cn3C2CC2)CC1)Nc1cc(=O)[nH]c(=O)[nH]1` as the compound, how does the growth read?
Answer: 103%

Question: With `COc1cc2c(=O)n(CCCN(C)C)c3c4cc5c(cc4ccc3c2cc1OC)OCO5` as the compound, how does the growth read?
Answer: 55%

Question: Which growth does the source give for `CC(C)(C)c1ccc(CCO)cc1` here?
Answer: 86.6%

Question: For `CCC1CCc2nc3sc(C(=O)Nc4ccccc4C)c(N)c3cc2C1` (centres undefined), which growth is on record?
Answer: 2.97% (active)

Question: With `CC1CC=CCC1C1OCC(C)(C)CO1` (centres undefined) as the compound, how does the growth read?
Answer: 91.8%

Question: How did the growth turn out when `O=C(S)CNC(=O)c1ccccc1` was run?
Answer: 91%

Question: Which growth does the source give for `CCn1cc(C2=C(c3cn(C)c4ncccc34)C(=O)NC2=O)c2cccnc21` here?
Answer: 89.8%

Question: For `Cc1ccc(NCCN(C)CC(C)O)c2c(=O)c3ccccc3sc12` (centres undefined), which growth is on record?
Answer: 31.3%

Question: With `CCCCCCC1(/C=N/NC(N)=O)NC(=O)NC1=O` (centres undefined) as the compound, how does the growth read?
Answer: 96.7%

Question: Which growth does the source give for `N#CCc1csc(Cc2ccccc2)n1` here?
Answer: 95.7%

Question: For `COc1ncc(-c2ccc3ncnc(Nc4cccc(Cl)c4)c3c2)cc1N(S(C)(=O)=O)S(C)(=O)=O`, which growth is on record?
Answer: 49.7%

Question: `COc1ccc(C2CC(c3cccc(Nc4ccnc5cc(Cl)ccc45)c3)=NN2C=O)cc1` (centres undefined) was tested. Which growth did it give?
Answer: -38.2% (active)

Question: How did the growth turn out when `CN(C)c1ccc(N=Cc2ccc(N3CCOCC3)cc2)cc1` was run?
Answer: 16.6%

Question: `Clc1ccc(Nc2ccnc(NCCCNc3ccnc4cc(Cl)ccc34)n2)cc1` was tested. Which growth did it give?
Answer: -72.3% (active)

Question: How did the growth turn out when `CCCCN1CCN(c2ccc3nc(-c4ccc5nc(-c6ccc(C(F)(F)F)cc6)[nH]c5c4)[nH]c3c2)CC1` was run?
Answer: -58.7% (active)
